NPC1 prom act = NPC1 promoter activation; AID 485313; Huh7 NPC1 promoter luciferase reporter, 24 h; hit rate 2.4% among 320,000; Potency, µM (doses to about 9.22 µM), actives largely listed as activators; also: nearly all actives have a fitted effect of over 60% in size
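Huh7 reporter cells (NPC1 promoter driving luciferase) are dosed with compound for 24 h at 37 °C, 5% CO2; luciferase detection reagent is then added and luminescence measured after 10 min at ambient temperature.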
KinaseGlo FLuc = counter-screen: inhibitors of Kinase-Glo firefly luciferase | Q27757 | Kinase-Glo luciferase, ATP luminescence, 8 min | Potency, µM (doses to about 38.3 µM), most hits filed as inhibitors | hit rate 0.28% among 200,000 | AID 1379; also: nearly all actives have a fitted effect of over 60% in size
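Substrate mix (final 50 mM imidazole pH 7.2, 50 mM KCl, 7 mM MgCl2, 10 uM ATP, 0.01% Tween 20, 0.05% BSA) plus pin-tool compound, then Kinase-Glo detection mix; 8 min ambient, luminescence read.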
Rab9 promoter act = activators of Rab9 promoter; Huh7 Rab9 promoter-luciferase reporter, luminescence, 24 h; Potency, µM (highest dose often 9.22 µM), most hits filed as activators; hit rate 2.8% among 320,000; also: nearly all actives have a fitted effect of over 60% in size
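Cell-based reporter: Huh7 stable for Rab9 promoter-driven luciferase, plated in reduced-serum medium with 10% FBS at 1500 cells/well, compound-treated 24 h at 37 °C, luminescence read after 10 min reagent.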
FLuc modulator = firefly luciferase modulation, counter-screen for miR-21 project; hit rate 6.9% among 360,000; P08659; Potency, µM (top dose mostly 57.5 µM), hits mostly inhibitors; AID 588342; purified FLuc, Km substrates, luminescence inhibition; also: nearly all actives have a fitted effect of over 55% in size
Target sequence (P08659 whole entry, looked up): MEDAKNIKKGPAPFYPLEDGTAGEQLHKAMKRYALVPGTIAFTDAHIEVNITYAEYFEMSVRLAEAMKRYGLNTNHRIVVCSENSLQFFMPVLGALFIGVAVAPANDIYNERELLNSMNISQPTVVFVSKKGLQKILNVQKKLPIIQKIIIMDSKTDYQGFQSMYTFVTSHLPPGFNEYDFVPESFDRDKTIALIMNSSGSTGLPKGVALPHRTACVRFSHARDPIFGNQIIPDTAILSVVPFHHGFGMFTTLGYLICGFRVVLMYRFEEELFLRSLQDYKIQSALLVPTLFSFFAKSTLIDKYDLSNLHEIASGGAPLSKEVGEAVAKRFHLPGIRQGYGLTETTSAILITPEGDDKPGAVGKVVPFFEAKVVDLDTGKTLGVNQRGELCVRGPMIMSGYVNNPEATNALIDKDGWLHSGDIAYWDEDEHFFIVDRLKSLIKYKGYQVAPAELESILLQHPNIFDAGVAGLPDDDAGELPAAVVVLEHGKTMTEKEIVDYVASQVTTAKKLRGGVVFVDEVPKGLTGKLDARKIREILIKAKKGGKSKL
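Purified P. pyralis luciferase, 10 nM final, with Km-level 10 uM D-luciferin and 10 uM ATP in 50 mM Tris acetate pH 7.5, 10 mM Mg acetate, 0.01% Tween-20, 0.05% BSA; 6-point qHTS titration about 60 µM downward; luminescence read.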
ELG1 genotoxic = genotoxicity induction in ELG1-luciferase HEK293T cells; HEK293T ELG1-luciferase reporter, luminescence, 16 h; Potency, µM (doses to about 46 µM), usual class: activators; hit rate 1.3% among 330,000; AID 504466; also: nearly all actives have a fitted effect of over 60% in size
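DMSO vehicle served as control against compound-treated ELG1-luciferase HEK293T cells; exposure lasted 16 hr at 37 °C and 5% CO2, followed by ONE-Glo luminescence detection after 30 min.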
SMN2 splice up = SMN2 splice variant enhancement. HEK293 SMN2-luciferase splicing reporter, luminescence, 30-36 h. Potency, µM (top dose mostly 46.1 µM), usual class: activators. hit rate 2.8% among 210,000. AID 1458; also: nearly all actives have a fitted effect of over 55% in size
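HEK293 cells carry an SMN2 minigene-luciferase reporter in which exon 7 inclusion puts luciferase in frame. Cells were seeded at 2000 cells/well, attached for 10-12 hours, then exposed to compounds for 30-36 hours at 37C before ONE-Glo luminescence.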
Each line names hits and unclear results; the compound was inactive in the other large screens. This is a sample that favours compounds with a hit; in the whole collection about 7.4% have one here. Calls follow the shape of the dose curve; as a rule, active = well fitted curve in the direction sought with a large enough effect; inconclusive = small, poorly fitted or top-dose-only effect, or another doubt; inactive = no such curve, though single readings can be large; an effect the other way counts as inactive or inconclusive.

Cc1ccc(Nc2nnc(SCC(=O)NC3CC3)s2)cc1	FLuc modulator 7.6µM (no result: KinaseGlo FLuc, SMN2 splice up)
Cc1c(C(=O)Nc2ccccn2)sc2nc3n(c(=O)c12)CCC3	NPC1 prom act 1.26µM, Rab9 promoter act 0.891µM, FLuc modulator 9.53µM, ELG1 genotoxic inconclusive (no result: KinaseGlo FLuc, SMN2 splice up)
O=C(N/N=C/c1ccc2c(c1)OCO2)c1cccs1	NPC1 prom act 1.26µM, KinaseGlo FLuc 12.6µM, Rab9 promoter act 1.26µM, FLuc modulator 3.38µM, ELG1 genotoxic 7.31µM, SMN2 splice up 12.6µM
COC(=O)CSC(C(=O)Nc1ccc(C)c(C)c1)c1ccccc1 (stereo unspecified)	FLuc modulator 17µM
CCCCCCCC1=Cc2ccc(F)cc2C(C(C(C)=O)C(=O)OC)N1C(=O)OC (stereo unspecified)	none (no result: NPC1 prom act, Rab9 promoter act, FLuc modulator, ELG1 genotoxic)
CC(C)(C)c1ccc(-n2ncc3c2CCCC3NC(=O)c2csnn2)cc1 (stereo unspecified)	none (no result: KinaseGlo FLuc, SMN2 splice up)
Cc1nn(C)cc1CNC(=O)Nc1cccc(Cl)c1	NPC1 prom act inconclusive, Rab9 promoter act 3.5µM, FLuc modulator inconclusive, SMN2 splice up inconclusive
CCCCn1nc(NC(=O)c2cccc(Cl)c2)c2cc3cccc(C)c3nc21	none (no result: NPC1 prom act, KinaseGlo FLuc, Rab9 promoter act, ELG1 genotoxic)
Cc1cc(C)cc(NC(=O)CN2C(=O)CCc3cc(S(=O)(=O)N4CCCCC4)ccc32)c1	none (no result: NPC1 prom act, KinaseGlo FLuc, Rab9 promoter act, ELG1 genotoxic, SMN2 splice up)
COc1ccc2c(c1)CCC/C2=N\Nc1nc(C(=O)NN)cs1	FLuc modulator 1.35µM (no result: KinaseGlo FLuc, SMN2 splice up)
COc1cccc(C(=O)Nc2cc(Cl)c(O)c(Cl)c2)c1	NPC1 prom act inconclusive, FLuc modulator 15µM (no result: KinaseGlo FLuc, SMN2 splice up)
Cc1ccc(NC(=O)Cn2c(=O)n(CCCCC(=O)NCc3ccc4c(c3)OCO4)c(=O)c3ccccc32)cc1	none (no result: NPC1 prom act, KinaseGlo FLuc, Rab9 promoter act, ELG1 genotoxic)
COc1cc(NC(=O)CN2C(=O)C(c3ccc(C)cc3)=NC23CCCCC3)cc(OC)c1	none (no result: NPC1 prom act, KinaseGlo FLuc, Rab9 promoter act, ELG1 genotoxic)
Cc1ccc2nc(-c3ccc(SCC(=O)Nc4ccc5c(c4)OCCO5)nc3)[nH]c2c1	NPC1 prom act 3.2µM, Rab9 promoter act 2.8µM, FLuc modulator 0.6µM, ELG1 genotoxic inconclusive, SMN2 splice up inconclusive
O=C1c2ccccc2CN1CCSC(=S)N1CCSCC1	NPC1 prom act inconclusive, Rab9 promoter act 3.16µM, FLuc modulator 23.9µM
Cc1ccc(NC(=O)c2ccccc2C(=O)O)cc1C	none (no result: NPC1 prom act, Rab9 promoter act, FLuc modulator, ELG1 genotoxic)
CCc1ccccc1N1C(=O)N(CC(=O)c2ccc(Cl)cc2)c2ccccc2S1(=O)=O	none (no result: NPC1 prom act, KinaseGlo FLuc, Rab9 promoter act, ELG1 genotoxic, SMN2 splice up)
